Our source for the Potency and activity, negative = inhibition values is PubChem BioAssay AID504332 (National Center for Advancing Translational Sciences (NCATS), 2011).

SMILES strings stand for the structures. Among all 350,000 compounds or so, about 31,000 (8.9%) were called active. Entries that show only a call come without a potency. Roughly 15% stayed inconclusive and do not appear here. The full list was thinned out, with actives kept by preference. Unmarked numbers belong to inactive results. Calls come from the whole dose curve; as a rule, active = well fitted inhibition curve with a large enough effect; inconclusive = small, poorly fitted or top-dose-only effect; inactive = no such curve, though single readings can be large or run the other way.
Potency is the fitted concentration of half-maximal effect.

Sequence of Histone-lysine N-methyltransferase EHMT2 (Homo sapiens) (Q96KQ7 913-1193 limits assumed): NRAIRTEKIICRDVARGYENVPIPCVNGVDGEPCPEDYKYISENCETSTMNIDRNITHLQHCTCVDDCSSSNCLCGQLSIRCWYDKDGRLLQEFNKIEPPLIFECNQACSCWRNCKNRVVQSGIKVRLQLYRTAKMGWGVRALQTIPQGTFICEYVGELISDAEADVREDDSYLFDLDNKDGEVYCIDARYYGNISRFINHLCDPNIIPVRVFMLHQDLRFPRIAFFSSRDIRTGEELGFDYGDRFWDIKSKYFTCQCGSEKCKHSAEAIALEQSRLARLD

For the assay, the target named is Histone-lysine N-methyltransferase EHMT2 (Homo sapiens) (UniProt Q96KQ7). The experiment in a line: qHTS Assay for Inhibitors of Histone Lysine Methyltransferase G9a. Note: nearly all actives have a fitted effect of over 75% in size. To be noted: G9a H3K9 monomethylation, AlphaScreen, 2 h; series mostly up to 59 µM. The procedure, abridged:
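Enzyme 20 nM + cpd, 15 min RT; add b-H3K9 pep 500 nM / SAM 20 uM; 2 h RT; anti-H3K9me1 Ab 0.5 ug/mL + SA donor / anti-rabbit acceptor beads 20 ug/mL each, 10 min; AlphaScreen read.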
(In general: In qHTS, concentration-response curves come from the screen itself.)
For `O=C(Cn1cnc2c(oc3ccccc32)c1=O)Nc1ccc(OC(F)(F)F)cc1`, the Potency result is “inactive”. Still for that read-out and setting: in the case of `O=C(Nc1cc(C(F)(F)F)ccc1Cl)c1nc2ccccc2nc1N1CCCCC1` it was “inactive”. Regarding `CC1=CC(C)(C)NC(=S)N1c1ccccc1`, the Potency entry was “inactive”. Same read-out and setting: in the case of `COCCCn1c(SCC(=O)Nc2ccccc2)nnc1-c1ccncc1` it was “inactive”; in that of `COC(=O)c1cc(C)sc1NC(=O)CC1Nc2ccccc2NC1=O` (configuration not stated), 50.1 µM (active); in that of `COc1ccc(NC(=O)c2cc3cc(C)ccc3n2C)cc1`, “inactive”. Same read-out and setting: next, `CCn1c(SCC(=O)NCc2ccco2)nnc1-c1ccc(N)cc1`: “inactive”. As to `CSc1ccc(/C=N/N2CCN(Cc3ccccc3Cl)CC2)cc1`, the Potency was 14.1 µM (active).

Turning to `CC1(C)CC(=O)c2ccc(O)cc2O1`, the Potency entry is “inactive”.

`CC(=O)c1c(C)[nH]c(C(=O)N2CCN(S(=O)(=O)c3ccc(F)c(F)c3)CC2)c1C`: the Potency entry is “inactive”. Same read-out and setting: next, `CC1CN(c2cc(=O)n(-c3cccc(Br)c3)c(=O)[nH]2)CC(C)O1` (configuration not stated): 44.7 µM (active); `COc1cc([N+](=O)[O-])ccc1NC(=O)COC(=O)CCOc1ccc(C)cc1`: “inactive”. On the same count and under the same terms, in the case of `Cc1ccc(N(C(=O)c2snc(C(N)=O)c2N)C(C(=O)NCC2CCCO2)c2c[nH]c3ccccc23)cc1` (configuration not stated) it was “inactive”. Still for that read-out and setting: in the case of `C/C(=N\NC(=O)c1ccoc1C)c1ccccc1O` it was “inactive”.

As to `CCN(CC)S(=O)(=O)c1ccc(Cl)c(C(=O)NC(C)C(c2cccs2)N2CCCC2)c1` (configuration not stated), the Potency result is “inactive”. The same measure, in the same setting: next, `O=c1[nH]c(-c2cccs2)nc2ccccc12`: “inactive”; `CSc1ccc(NC(=O)Cn2nnnc2-c2ccccc2F)cc1`: “inactive”. On to `CCC(=O)N1CCc2cc(Br)cc(S(=O)(=O)CCC(=O)N3CCN(c4ccc(F)cc4)CC3)c21`, for which the Potency result was “inactive”.

Regarding `COc1cccc(Cn2c(SCc3ccc(C(=O)N4CCCCC4)cc3)nc3ccncc32)c1`, the Potency entry is “inactive”. For `CCCc1ccc(OCC(O)CN2CCN(C(=O)OCC)CC2)cc1` (configuration not stated), the Potency result was “inactive”. `CCOC(=O)c1c(NC(=O)NC(C)(C)C)sc2c1CCN(C)C2`: the Potency entry is “inactive”. For `COc1cccc(-c2nc3n(n2)C(c2ccccc2Cl)C(C(N)=O)=C(C)N3)c1` (configuration not stated), the Potency result was “inactive”. Same read-out and setting: in the case of `COc1ccc(Cn2c(C(=O)O)c(CNCCc3cccs3)c3ccc(OC)cc32)cc1` it was “inactive”; in that of `COC(=O)c1ccc(NC(=O)CSc2nnc(Cc3cccn3C)n2-c2ccc(F)cc2)cc1`, 44.7 µM (active); in that of `Cc1cc(C)cc(Nc2ncnc3onc(-c4ccc(F)cc4)c23)c1`, “inactive”. Consider `O=C(/C=C/c1ccco1)Nc1cccc(-c2nc3ccccc3[nH]2)c1`, for which the Potency was 25.1 µM (active). Regarding `COc1ccc(CCNC(=S)N2CCN(S(=O)(=O)c3ccc(F)cc3)CC2)cc1`, the activity, negative = inhibition is -16.1% [at 0.501 µM]. Take `COc1ccc(CCNC(=O)CSc2nnc(CNC(=O)c3cccs3)o2)cc1OC`: the activity, negative = inhibition is 30% [at 12.7 µM]. For the compound `CCc1c(C)nc(N)n2c(SCC(=O)NC3CCCCC3)nnc12`, the activity, negative = inhibition was -19.6% [at 102 µM].

`O=C(COC(=O)c1ncc(Cl)c(Cl)c1Cl)NNC(=O)c1ccccc1`: the Potency result was “inactive”. Take `COc1cc(C(=O)NCc2ccncc2)cc(Br)c1OCc1ccccc1`: the activity, negative = inhibition was 1.4% [at 102 µM]. On to `CC(C)CC(=O)N1CCN(Cc2ccccc2Br)CC1`, for which the Potency is 20 µM (active).

Regarding `COc1cc(C(=O)N2CCN(c3ccc(Nc4ccc(C)cc4)nn3)CC2)cc(OC)c1OC`, the Potency entry is “inactive”. Take `Cc1cc(=O)n2nc(N3CCCC(C(=O)NCCC4=CCCCC4)C3)sc2n1` (configuration not stated): the activity, negative = inhibition is 4.22% [at 12.7 µM].

As to `COc1ccc(CCn2nnnc2C(c2ccccc2)N2CCN(C)CC2)cc1OC` (configuration not stated), the Potency is 70.8 µM (active). On the same count and under the same terms, next, `O=[N+]([O-])c1ccc(N2CCNCC2)cc1NCc1cccnc1`: “inactive”; `Cc1ccc(C(=O)N/C(=C\c2cn(S(=O)(=O)N(C)C)c3ccccc23)C(=O)N2CCCC2)cc1`: “inactive”. Turning to `COc1cc(C(=O)NCC(=O)NCCSc2ccc(Br)cc2)cc(OC)c1OC`, the activity, negative = inhibition is 10% [at 0.501 µM]. On to `Cc1ccc(-c2csc(NC(=O)Cc3cccs3)n2)cc1C`, for which the Potency entry was “inactive”.

For the compound `Cn1c(=O)c2c(SCC(=O)NCC3CCCO3)nc(-c3ccccc3F)nc2n(C)c1=O` (configuration not stated), the Potency entry is “inactive”. Same read-out and setting: next, `C/C(=N\Nc1ccc(S(N)(=O)=O)cc1[N+](=O)[O-])c1cccs1`: 25.1 µM (active). `CC1(NC(=O)CCS(=O)(=O)c2ccc(Cl)cc2)CCS(=O)(=O)C1` (configuration not stated): the activity, negative = inhibition was -5.47% [at 12.7 µM].

Take `O=C(Oc1ccc(Br)cc1C(=S)N1CCOCC1)c1cccc([N+](=O)[O-])c1`: the Potency is 7.08 µM (active). For the compound `CCOC(=O)N1CCC(N2Cc3cccc(C(=O)Nc4c(C)cccc4CC)c3C2=O)CC1`, the Potency entry is “inactive”. Still for that read-out and setting: in the case of `CC(Oc1ccc(F)cc1)C(=O)Nc1cc(S(=O)(=O)N2CCOCC2)ccc1N1CCN(C)CC1` (configuration not stated) it was 11.2 µM (active); in that of `Cc1ccc(O)c(/C=N/NC(=O)COc2ccc3c(C)cc(=O)oc3c2)c1`, “inactive”. Still for that read-out and setting: in the case of `CCOc1cc(N2CCOCC2)c(OCC)cc1NC(=O)c1cc(C)nc2ccccc12` it was “inactive”; in that of `Cc1cc(C)cc(-n2c(SCC(=O)NCC3CCCO3)nc3c([nH]c4ccccc43)c2=O)c1` (configuration not stated), “inactive”. Consider `COc1ccc(C(=O)C2CCCN(S(=O)(=O)c3cccc(C)c3)C2)c(C)c1` (configuration not stated), for which the Potency result was “inactive”. Regarding `COc1cc(OC)cc(C(=O)NNC(=O)CCOc2ccccc2OC)c1`, the Potency entry is “inactive”.

As to `CSc1ccccc1OCc1cc(C(=O)N2C[C@H]3CC[C@H]2C3)no1`, the Potency result was “inactive”. The same measure, in the same setting: next, `CCCCC[C@H]1CN(C2CCCCC2)C(=O)[C@@H]1CC(=O)NCc1ccc(OC)cc1`: “inactive”. The same measure, in the same setting: in the case of `CN1C(=O)CC(c2ccccc2)C1=O` (configuration not stated) it was “inactive”. On the same count and under the same terms, in the case of `Cc1cc(Cl)c2oc(C(=O)N(C)C(C)c3ccccn3)c(C)c2c1` (configuration not stated) it was “inactive”; in that of `Cc1ccc(N/N=C2\COC(C)(C)CC2=O)cc1`, 44.7 µM (active); in that of `CNC(=O)CSc1nnc(CCc2ccccc2)n1-c1ccccc1`, “inactive”.

Turning to `O=C(c1ccc(F)cc1)N1CCCC(c2nc(-c3cccs3)no2)C1` (configuration not stated), the Potency entry is “inactive”. The same measure, in the same setting: next, `O=C(CN1CCOCC1)Nc1ccc(NC(=O)CN2CCOCC2)c(Cl)c1`: “inactive”. Still for that read-out and setting: in the case of `COc1ccc(OCc2nnc3n2N=C(c2ccccc2)C(CC(=O)O)S3)cc1` (configuration not stated) it was 1.58 µM (active). In the case of `CCCn1c(=O)c2[nH]c(C3CCCC3)nc2n(CCC)c1=O`, the Potency entry is “inactive”. `CC(C)S(=O)(=O)c1oc(-c2ccc(F)cc2)nc1S(=O)(=O)c1ccc(F)cc1`: the Potency entry is “inactive”. Still for that read-out and setting: next, `O=C(NNC(=S)NCCCN1CCOCC1)c1ccncc1`: 20 µM (active); `O=C(c1cn(-c2ccccc2)nc1-c1cc2ccccc2oc1=O)N1CCOCC1`: “inactive”. In the case of `COc1ccc(CNC(=O)CSc2nc3ccccc3nc2Cc2ccccc2)cc1`, the Potency entry is “inactive”. Still for that read-out and setting: next, `CCOc1ccc(S(=O)(=O)NCCC(=O)N2CCCCCCC2)cc1`: “inactive”; `CCOC(=O)c1sc(NC(=O)CSc2nc(C)cc(C(F)(F)F)n2)c(C#N)c1C`: 11.2 µM (active); `CCOC(=O)N1CCN(S(=O)(=O)c2cc(Br)cc3c2N(C(=O)C2CC2)CC3)CC1`: “inactive”. Take `O=C(/C=C/c1c(F)cccc1Cl)Nc1nn[nH]n1`: the Potency is 39.8 µM (active). On the same count and under the same terms, next, `CC1CCC(NC(=O)c2ccc(N3CCCC3=O)cc2)CC1` (configuration not stated): “inactive”; `O=C(CN1C(=O)c2cccnc2Oc2ccc(Cl)cc21)NCCc1ccccc1`: “inactive”. Regarding `Cc1ccccc1C(=O)NC(=S)NC1CC1`, the activity, negative = inhibition is -4% [at 102 µM].

As for `Cc1ccc(Cl)cc1N1CCN(C(=O)CN2C(=O)COc3ccc(S(=O)(=O)N4CCOCC4)cc32)CC1`, the Potency result is “inactive”.

As to `CC1=C(C(=O)Nc2cc(C)ccn2)C(c2cnn(C)c2)C2=C(CC(c3ccccc3)CC2=O)N1` (configuration not stated), the Potency result is “inactive”. Still for that read-out and setting: in the case of `CCOC(=O)c1c(NC(=O)/C(C#N)=C/c2ccccc2)sc2c1CCC2` it was “inactive”.

As for `CCCc1cc(C(=O)Nc2ccc(Cl)cn2)cs1`, the Potency entry is “inactive”. Regarding `Cc1csc(NC(=O)CSc2nc(=O)n(CCCN(C)C)c3c2CCC3)n1`, the activity, negative = inhibition was -47% [at 102 µM]. With `Cc1ccccc1C(OCC(O)CN1CCCCC1CCO)c1ccccc1` (configuration not stated), the Potency result was “inactive”. Same read-out and setting: in the case of `CCN1C(=O)/C(=C2/Sc3ccccc3N2CCCS(=O)(=O)O)SC1=S` it was 39.8 µM (active); in that of `CCc1ccccc1NC(=O)N1CCC2(CC1)Oc1ccccc1C(=O)N2Cc1ccccc1F`, “inactive”; in that of `CC1=C(C(=O)OCc2ccc(C)cc2)C(c2c(Cl)cccc2Cl)CC(=O)N1` (configuration not stated), “inactive”. On the same count and under the same terms, next, `COC(=O)c1ccc(COC(=O)c2cnc(Cl)c(Cl)c2)cc1`: “inactive”; `Cc1n[nH]c(=O)c2c(NC(=O)CSc3ccccc3F)oc(C)c12`: 31.6 µM (active).

For the compound `O=C(NCCC1=CCCCC1)c1ccc2c(c1)N(Cc1ccccc1F)C(=O)c1ccccc1S2(=O)=O`, the Potency entry was “inactive”. Take `COc1ccc(/C(C)=N/NC(=O)c2ccc3nc[nH]c3c2)cc1`: the activity, negative = inhibition is 68% [at 102 µM]. Regarding `COc1ccc(NS(=O)(=O)c2ccc(NC(=S)NC(=O)CC(C)C)cc2)cc1`, the activity, negative = inhibition is -29.8% [at 12.7 µM].

Take `COCC1CCN(C(=O)CCc2nnc(C3(c4ccc(Cl)cc4)CCC3)o2)C1` (configuration not stated): the Potency entry was “inactive”. The same measure, in the same setting: next, `COc1ccc(-c2cn(-c3ccc(OC)cc3)c(=S)[nH]2)cc1`: 1.41 µM (active). On the same count and under the same terms, in the case of `COc1cc(C(=S)NC2CCCCC2)ccc1O` it was 35.5 µM (active). `CCc1nc(N2CCN(c3nc(C)cc(C)n3)CC2)c2oc3ccccc3c2n1`: the activity, negative = inhibition is 2.59% [at 2.33 µM]. `CCOc1ccc(CCNC(=O)CN2C(=O)NC3(CCc4ccccc43)C2=O)cc1OCC` (configuration not stated): the activity, negative = inhibition was -29.7% [at 102 µM].

`Cc1ccc(/C=C2/SC(=S)N(CCC(=O)NCCCN3CCOCC3)C2=O)cc1`: the Potency result was “inactive”. For `Cc1nc2ccccc2n1CC(=O)N/N=C/c1cccnc1`, the Potency entry was “inactive”.

`CN(C)CCN(Cc1ccccc1)S(=O)(=O)c1csc(C(N)=O)c1`: the Potency result was “inactive”. On to `CSc1ncccc1C(=O)Nc1nc2ccc(F)cc2s1`, for which the Potency entry was “inactive”. On the same count and under the same terms, in the case of `O=C(CN1C(=O)c2cccc3cccc1c23)Nc1ccccc1` it was “inactive”; in that of `COCCNc1cc(-c2ccccc2)nc2cc(-c3cccc(F)c3)nn12`, “inactive”; in that of `Cc1ccc(CN2COc3cc(C)c4c(oc(=O)c5ccccc54)c3C2)cc1`, 12.6 µM (active).
